# Data as given in PubChem BioAssay AID488969 (Vanderbilt High Throughput Screening Facility, 2010).
# In all, about 110,000 compounds were measured (“z-score”: median about -0.1, highest 2% from about 2 on). Only a selection was taken, and the highest values are over-represented in it overall. The source made the active and inactive calls.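 The calls were made as follows: active = z-score in the third read window above 3 or below -3; inactive = the rest.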
# Target: Metabotropic glutamate receptor 8 (Rattus norvegicus) (UniProt P70579)
# Sequence (P70579 whole entry, looked up): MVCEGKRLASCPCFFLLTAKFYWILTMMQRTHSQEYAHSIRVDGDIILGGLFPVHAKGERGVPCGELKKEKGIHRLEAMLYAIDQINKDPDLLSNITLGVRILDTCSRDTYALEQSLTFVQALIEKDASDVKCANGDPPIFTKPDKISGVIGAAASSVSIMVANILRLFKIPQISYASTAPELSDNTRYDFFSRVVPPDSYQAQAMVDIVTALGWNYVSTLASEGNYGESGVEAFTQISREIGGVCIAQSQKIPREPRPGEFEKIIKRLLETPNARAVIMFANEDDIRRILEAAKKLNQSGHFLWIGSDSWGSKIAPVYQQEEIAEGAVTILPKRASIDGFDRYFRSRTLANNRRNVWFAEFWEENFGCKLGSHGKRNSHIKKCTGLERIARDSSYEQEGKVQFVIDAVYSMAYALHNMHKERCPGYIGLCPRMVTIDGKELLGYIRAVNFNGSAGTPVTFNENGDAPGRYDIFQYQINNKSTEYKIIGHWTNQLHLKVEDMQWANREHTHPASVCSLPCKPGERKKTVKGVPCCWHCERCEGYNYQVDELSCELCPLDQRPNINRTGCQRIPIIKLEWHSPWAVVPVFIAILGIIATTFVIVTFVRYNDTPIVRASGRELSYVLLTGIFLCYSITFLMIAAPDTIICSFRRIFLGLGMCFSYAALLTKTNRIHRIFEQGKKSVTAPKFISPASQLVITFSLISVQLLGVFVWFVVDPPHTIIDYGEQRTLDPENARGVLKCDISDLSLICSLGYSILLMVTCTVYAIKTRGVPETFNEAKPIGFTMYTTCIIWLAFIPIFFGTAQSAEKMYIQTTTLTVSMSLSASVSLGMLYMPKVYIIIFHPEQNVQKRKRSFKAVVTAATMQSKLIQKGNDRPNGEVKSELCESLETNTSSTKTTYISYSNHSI
# Test: rat mGluR8 modulators via GIRK flux, primary screen, cell-based, thallium flux, HTS (AID 488969)
# Details: HEK293 rat mGluR8, GIRK (G protein-gated inwardly rectifying potassium channel) thallium flux, FluoZin2; at 10 µM; stronger effect = higher value; submaximal glutamate (EC20) added with thallium
row,Compound,z-score
1,Cc1ccnc(NC(=S)NC(=O)c2ccco2)c1,2
2,O=C(Cn1c(=O)oc2ccccc21)NCc1ccco1,0.455
3,O=C(CSc1nc2c(c(C(F)(F)F)n1)CCc1ccccc1-2)NCc1ccc(F)cc1,0.759
4,CCCNC(=S)Nc1ccc(Cl)cc1C,-0.142
5,NC(=O)C(c1ncc(C(F)(F)F)cc1Cl)c1c(Cl)cccc1Cl (centres undefined),-0.197
6,COC(=O)C(O)(CC(=O)Nc1ccc(OC(F)(F)F)cc1)C(F)(F)F (centres undefined),-0.408
7,N#C/C(=C\c1ccc(OC(=O)c2ccccn2)cc1)C(N)=O,-0.197
8,c1cnc(N2CCSCC2)nc1,-0.316
9,CCN1CCCC1CNC(=O)c1ccc(N2CCCC2=O)cc1 (centres undefined),1.38
10,O=C(O)C1C2C=CC(C2)C1C(=O)NCCc1cccc(Cl)c1 (centres undefined),6.03 (active)
11,CCOC(=O)c1cc(-c2ccc(Cl)cc2)nc2c1c(C)nn2CCC#N,3.13 (active)
12,CC(=O)Nc1ccc(Oc2cc(C#N)c(C#N)cc2N2CCCCCC2)cc1,1.3
13,O=C(Cc1ccccc1)NC(NC(=S)Nc1cc(Cl)ccc1Cl)C(Cl)(Cl)Cl (centres undefined),-0.195
14,COc1cc(S(=O)(=O)N(Cc2ccc(C)cc2)Cc2ccco2)ccc1-n1cnnn1,0.205
15,Cc1cccc(NC(=O)NC(C)CCc2ccccc2)c1 (centres undefined),4.17 (active)
16,COc1ccccc1CNCc1cccs1,0.411
17,Cc1cc(NC(=S)NC(=O)c2ccccc2)ccc1-c1cc2ccccc2oc1=O,-0.165
18,O=C1NC(=O)C2(COC(c3ccccc3Cl)OC2)S1 (centres undefined),-0.116
19,Cc1cccc(C(=O)NC(=S)N2CCN(C(=S)NC(=O)c3cccc(C)c3)CC2)c1,0.153
20,O=S(=O)(c1cccc(C(F)(F)F)c1)N1CCC(c2cc(-c3cccc4ccccc34)n[nH]2)CC1,1.58
21,CC(=O)NC(=S)Nc1ccc(NC(=O)COc2ccc(Cl)cc2Cl)cc1,-0.0173
22,CCOc1[nH]n(-c2ccccc2)c(=O)c1C=Nc1ccc(Cl)cc1,0.655
23,CCN(CC)C(=S)SCC(=O)Nc1nc(=O)c2ccccc2s1,5.2 (active)
24,CCC1(c2ccc(Cl)cc2)NC(=S)N(c2ccccc2)N1 (centres undefined),4.78 (active)
25,CN(C)Cc1ccccc1C1(O)c2ccccc2CSc2ccccc21 (centres undefined),-0.164
26,O=C(CSc1nc2ccccc2c(=O)n1-c1ccccc1)N1CCCC1,-0.689
27,C/C(=N\Nc1ccc(C(=O)O)cc1)c1nc2ccccc2n1C,-0.702
28,CCNC(=S)N/N=C(\C)c1cccc([N+](=O)[O-])c1,0.559
29,CC1CN(S(=O)(=O)c2cccc(C(=O)Nc3ccc4c(c3)CCC4)c2)CC(C)O1 (centres undefined),-0.053
